GAA spleen mod: lysosomal alpha-glucosidase (human) modulation | Potency, µM (highest dose often 79.9 µM), without a hit: at the highest dose activity change, negative = inhibition, usual class: inhibitors | AID 2112 | human spleen homogenate, 4-MU-alpha-glucoside fluorescence | P10253 | 240,000 compounds, 0.006% hits;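 also: potency is read from the fitted curve at half-maximal effect; 0% = enzyme with vehicle and -100% = no enzyme basal signal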
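Human spleen homogenate (1 ug) with 4-methylumbelliferyl-alpha-D-glucopyranoside (1 mM final) in 50 mM citrate/phosphate pH 5.0, 0.01% Tween-20; 40 min at 37 C. Stopped at pH 10; 4-MU fluorescence Ex 365/Em 440 nm; AC50 by Hill fit.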
GAA glycogen: GAA glycogen-cleavage inhibition or activation; recombinant GAA, glycogen substrate, Amplex Red glucose oxidase fluorescence; 300,000 compounds, 0.38% hits; Potency, µM (highest dose often 76.4 µM), for inactives: top-dose activity change, negative = inhibition, hits mostly inhibitors;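 also: potency is read from the fitted curve at half-maximal effect; 0% = full enzyme reaction and -100% = no-enzyme basal signal; the screen sought inhibitors and activators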
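qHTS, 1536-well; enzyme 4 nM final; cpd up to 77 uM; substrate bovine liver glycogen 30 ug; 50 mM citrate/phosphate pH 5.0, 0.01% Tween-20; 37 C, 40 min; Amplex Red detection 45 min RT; Hill fit → AC50.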
GLA spleen mod: inhibits or activates alpha-galactosidase in human spleen homogenate | P06280 | human spleen homogenate, 4MU-alpha-Gal fluorescence, 40 min | Potency, µM (highest dose often 80 µM), for inactives: top-dose activity change, negative = inhibition, actives largely listed as inhibitors | 240,000 compounds, 0.008% hits;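 also: potency is read from the fitted curve at half-maximal effect; 0% = enzyme with vehicle and -100% = no enzyme basal signal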
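Spleen homogenate 1 ug + cpd (titration) + 4-MU-alpha-D-galactopyranoside 1 mM; 37C 40 min; 50 mM citrate/phosphate pH 5.0, 0.01% Tween-20; stop pH 10; fluorescence 365/440; AC50 via Hill.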
GLA inh pH 4.5: blocks human alpha-galactosidase A at pH 4.5; activity change, negative = inhibition, % at 105 µM; purified enzyme, 4-MU-alpha-Gal fluorescence, pH 4.5; P06280; 230,000 tested, under 10 active;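 also: 0% = full activity with enzyme and -100% = basal without enzyme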
Target sequence (P06280 whole entry, looked up): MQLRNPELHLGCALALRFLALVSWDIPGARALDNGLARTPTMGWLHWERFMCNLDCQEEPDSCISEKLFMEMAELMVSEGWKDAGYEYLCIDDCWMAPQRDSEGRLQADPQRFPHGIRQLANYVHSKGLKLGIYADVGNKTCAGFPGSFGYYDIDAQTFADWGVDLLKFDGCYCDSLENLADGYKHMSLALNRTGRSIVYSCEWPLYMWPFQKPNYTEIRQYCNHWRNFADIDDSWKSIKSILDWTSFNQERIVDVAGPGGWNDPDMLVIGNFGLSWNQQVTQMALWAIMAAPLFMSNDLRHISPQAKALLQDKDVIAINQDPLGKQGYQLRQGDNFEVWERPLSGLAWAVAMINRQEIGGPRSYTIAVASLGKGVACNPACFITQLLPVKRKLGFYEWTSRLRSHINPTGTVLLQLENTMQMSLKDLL
N370S GC mod: N370S glucocerebrosidase modulation, Gaucher chaperone candidate. P04062. Potency, µM (titrated, usually from 59.4 µM), without a hit: at the top dose activity change, negative = inhibition, usual class: inhibitors. N370S GC spleen homogenate, 4MU-glucoside fluorescence. 330,000 compounds, 0.092% hits;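 also: potency is read from the fitted curve at half-maximal effect; 0% = full enzyme activity and -100% = no enzyme basal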
GAA inh: blocks human lysosomal alpha-glucosidase; P10253; purified human GAA, 4-MU-alpha-glucoside fluorescence; Potency, µM (series often up to 76.9 µM), inactives show top-dose activity change, negative = inhibition, most hits filed as inhibitors; 200,000 compounds, 0.005% hits;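 also: potency is read from the fitted curve at half-maximal effect; plate controls were uninhibited enzyme wells for no effect and no-enzyme background for full effect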
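Compounds are titrated up to 77 uM against 4 nM human enzyme. Substrate 4-methylumbelliferyl-alpha-D-pyranoside (400 uM) reacts 20 min at room temperature in pH 5.0 buffer; liberated 4-methylumbelliferone is read at 440 nm.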
* marks the source's active call; other numbers are inactive results; ? = inconclusive; · = not tested or not shown; [ ] = remark or other dose. Sampled rows, rich in hits. Any-hit rate of the full collection: about 0.43%. Calls follow the shape of the dose curve; as a rule, active = well fitted curve in the direction sought with a large enough effect; inconclusive = small, poorly fitted or top-dose-only effect, or another doubt; inactive = no such curve, though single readings can be large; an effect the other way counts as inactive or inconclusive.

SMILES | GAA spleen mod | GAA glycogen | GLA spleen mod | GLA inh pH 4.5 | N370S GC mod | GAA inh
Clc1ccc(-c2nc3cnccn3c2Nc2ccc3c(c2)OCO3)cc1 | 1% | ? | 8% | -1 | -16% | -1%
Cc1c(CNCc2ccc(Cl)cc2)c(C(=O)O)c(C)n1Cc1ccc(F)cc1 | · | -13%[76.3 µM] | · | · | · | ·
CCN(C(=O)c1c(C)cc(=O)oc1C)c1ccc2c(c1)OCO2 | -6% | 2% | -17% | -6 | 6% | 0%
O=C(c1ccccc1)c1ccc(OCCOCCN2CCN(Cc3ccccc3)CC2)cc1 | -7% | 22% | -11% | 5 | 14µM* | 4%
O=C1Cc2ccccc2C(=O)N1OCc1ccc(Cl)cc1Cl | -4% | 25µM* | -8% | 0 | -6% | 4%
CC(C)=CCC[C@](C)(O)C1CC[C@]2(C)[C@@H]1CC[C@@H]1[C@@]3(C)CCC(=O)C(C)(C)[C@@H]3CC[C@]12C (some centres not stated) | 0% | · | 4% | · | -1% | ·
C=CCCN(Cc1ccc(OC)cc1)S(=O)(=O)c1ccccc1Br | -10% | · | 6% | · | 3% | ·
COc1ccc(NC(=O)CCCc2nc(-c3ccco3)no2)c(OC)c1 | · | 0%[76.3 µM] | · | · | · | ·
CCS(=O)(=O)N1CCCc2cc(C(=O)Nc3cccc(C(C)=O)c3)ccc21 | · | 35µM* | · | · | · | ·
COc1ccc(/C=N/NC(=O)C(=O)NCC2CCCO2)cc1 (configuration not stated) | -5% | -5% | 2% | 12 | 1% | -3%
NC(=S)N=Nc1ccc(NN=C(N)N)cc1 | · | 40µM* | · | · | -9% | ·
Cc1cccc(NNC(=O)C(=O)NNc2cccc(C)c2)c1 | 9% | ? | 4% | 0 | 16% | ·
CC(C)c1onc(-c2c(Cl)cccc2Cl)c1COc1ccc(/C=C/c2cccc(C(=O)O)c2)c(Cl)c1 | 7% | · | 11% | · | 10% | ·
C#CCOCCOCCOCCNc1nc(N2CCN(C(=O)CCCCCCCCCCNC(=O)[C@H](CCCCN)n3cc(C)nn3)CC2)nc(N2CCN(C(=O)CCCCCCCCCCNC(=O)[C@H](CCCN=C(N)N)n3cc(C[C@@H](C)CC)nn3)CC2)n1 | · | · | · | · | 7.9µM* | ·
CCCc1ccc(C(=O)NNc2cccc(C)c2)cc1 | -4% | 16µM* | 2% | -14 | 26% | ·
CC(C)COc1cccc(C(=O)Nc2ccc(-c3nc4ncccc4o3)cc2)c1 | · | -1%[76.3 µM] | · | · | · | ·
Cc1ccccc1CNC(=O)Nc1cccs1 | 0% | ? | 5% | -23 | 7% | 5%
O=C(CN1CCN(S(=O)(=O)c2ccc(Cl)cc2)CC1)c1ccc(O)c(O)c1 | · | 8.9µM* | · | · | -28% | ·
O=C(CN1CCN(c2ccc(O)cc2)CC1)N1CCc2ccccc21 | · | 5µM* | · | · | -10% | ·
O=C(CN1C(=O)CCC1=O)NNc1ccc2ccccc2c1 | 5% | 11µM* | -9% | 6 | -16% | 6%
Oc1cc(O)c2c(c1)O[C@H](c1ccc(O)c(O)c1)[C@H](O)C2 | 11%[29.1 µM] | 10µM* | 7%[29.1 µM] | 7 | -6% | ·
COC(=O)[C@@H](N)Cc1ccc(O)c(O)c1 | 2% | · | 11% | -2 | -2% | ·
N#Cc1ccc2c(c1)C[C@]1(CCCCN3C(=O)c4ccccc4C3=O)Oc3c(c(=O)oc4ccc(F)cc34)C2O1 | · | -18%[15.3 µM] | · | · | -2%[12.8 µM] | ·
CCOC(=O)CNc1c(-c2ccc(O)cc2)nc2ccc(Cl)cn12 | -7% | 22µM* | 1% | -12 | ? | 9%
O=C(CCc1ccc(O)cc1)NNC(=S)NCCc1ccccc1 | -11% | ? | -3% | 6 | -5% | 2%
SMILES | GAA spleen mod | GAA glycogen | GLA spleen mod | GLA inh pH 4.5 | N370S GC mod | GAA inh
CC1(C)CC(=O)C2=C(C1)NC1=C(C(=O)c3ccccc31)C2c1cc([N+](=O)[O-])ccc1O (configuration not stated) | -4% | -24% | 0% | -4 | 14µM* | ·
CCC(=O)Nc1cccc(C(=O)N(Cc2ccccc2)Cc2ccccc2)c1 | · | -3%[76.3 µM] | · | · | 7.1µM* | ·
O=C1c2c(O)cc(O)cc2O[C@H](c2ccc(O)c(O)c2)C1O (some centres not stated) | 4% | · | -13% | · | -4% | ·
COc1ccc(N=C2C(=O)Nc3ccccc32)cc1 | 1% | ? | 10% | -6 | 7% | 5%
COc1ccc(C(c2c(NC(C)=O)sc3c2CCCC3)N2CCN(CCO)CC2)cc1OC (configuration not stated) | 2% | -1% | -4% | 1 | 14µM* | 5%
CCC(=Nc1ccccc1O)C1=C(O)CC(c2ccccc2)CC1=O (configuration not stated) | -4% | 13µM* | -3% | 1 | -21% | ·
CC(=O)/C(=N/Nc1cccc(Cl)c1)N1CCOCC1 | 2% | 14µM* | 3% | -26 | 1% | -2%
CC(=O)Nc1ccccc1OCc1cc(=O)n2c3c(sc2n1)CCCC3 | · | 14%[76.3 µM] | · | · | · | ·
COc1cc(NC(=O)c2nn(C)c3c2COc2ccccc2-3)cc(OC)c1OC | · | 2%[76.3 µM] | · | · | · | ·
Cc1c(C(=O)NCCN2CCOCC2)oc2ccc(S(=O)(=O)N3CCCCCC3)cc12 | -3% | 3% | -12% | -5 | 16µM* | ?
COC(=O)C1=C(C(=O)OC)[C@@H]2N(C)c3ccccc3[C@@]23C[C@@H](C(=O)OC)N(S(=O)(=O)c2ccc([N+](=O)[O-])cc2)C3=N1 | -4%[17.4 µM] | · | 11%[17.5 µM] | 6 | 11%[12.8 µM] | ·
Cc1ccc(NC(=O)CCCc2nnc3n(C)c(=O)c4sccc4n23)cc1C | · | -4%[76.3 µM] | · | · | · | ·
c1cncc(-c2nc3ccccn3c2Nc2ccc3c(c2)OCCO3)c1 | -2% | 18% | -6% | -18 | -1% | -5%
CSCC[C@@H]1NC(=O)[C@@H](NC(=O)[C@H](CCCNC(=N)N)NC(=O)[C@H](CC(C)C)NC(=O)[C@H](CCSC)NC(=O)[C@H](CC(=O)O)NC(=O)[C@H](Cc2ccccc2)NC(=O)[C@@H](N)CC(=O)O)CSSC[C@@H](C(=O)N[C@@H](Cc2c[nH]c3ccccc23)C(=O)N[C@@H](CCC(N)=O)C(=O)N[C@@H](Cc2ccc(O)cc2)C(=O)O)NC(=O)[C@@H]2CCCN2C(=O)[C@H](CCCNC(=N)N)NC(=O)[C@H](Cc2ccccc2)NC(=O)[C@H](C(C)C)NC(=O)[C@H](CCCNC(=N)N)NC(=O)CNC(=O)[C@H](CC(C)C)NC1=O | 5% | · | 9% | · | -5% | ·
CCN(CC)c1cccc(OC2=NS(=O)(=O)c3ccccc32)c1 | -4% | 28µM* | -3% | -49 | -11% | -5%
COc1ccc(CCNC(=O)Cc2c(C)c3cc4c(C(C)(C)C)coc4c(C)c3oc2=O)cc1 | · | -7%[76.3 µM] | · | · | · | ·
C[C@@]12CC[C@H]3OC(=O)C=C3C1CC[C@@]13CC(CCC12)[C@](CO)(O[C@H]1O[C@H](CO)[C@@H](O)[C@H](O)[C@H]1O)C3 (some centres not stated) | · | · | · | · | 18µM* | ·
O[C@H]1[C@H]2c3cc4c(cc3CN3CCC(=C[C@@H]1O)[C@H]23)OCO4 | -6% | · | -17% | · | 9% | ·
O=C(NC1CCCC1)O[C@@H]1C(=O)c2cc(Br)ccc2O[C@H]1c1ccc2c(c1)OCO2 | 8% | · | 2% | -6 | 4% | ·
COc1ccc(Nc2cc(C)c3c(O)cccc3n2)cc1 | 4% | 22µM* | 8% | 0 | -18% | ·
Cc1ccc2occ(/C=N/NC(=O)c3ccc(O)cc3)c(=O)c2c1 | · | -10%[76.3 µM] | · | · | 1% | ·
c1csc(-c2nc3ccccn3c2Nc2ccc3c(c2)OCCO3)c1 | · | 13µM* | · | · | · | ·
